PMC11006913

Assays:
Test in all cases: PBM; 200 nM protein, PBS
Conditions in all cases: dsDNA, one strand shown
[1] = biological target: NKX3-2 (Homo sapiens, UniProt P78367 192-278, P234S)
[2] = biological target: NKX3-2 (Homo sapiens, UniProt P78367 192-278)
[3] = biological target: CRX (Homo sapiens, UniProt O43186 26-111, R41L)
[4] = biological target: ALX1 (Homo sapiens, UniProt Q15699 118-204)
[5] = biological target: HOXA4 (Homo sapiens, UniProt Q00056 201-287, W262F)
[6] = biological target: ALX3 (Homo sapiens, UniProt O95076 139-225, N203S)
Chain of ALX3 (O95076 139-225 N203S): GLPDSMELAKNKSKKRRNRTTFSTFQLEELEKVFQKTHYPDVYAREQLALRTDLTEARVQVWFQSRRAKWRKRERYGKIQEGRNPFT

[7] = biological target: HOXA2 (Homo sapiens, UniProt O43364 129-215)
Chain of HOXA2 (O43364 129-215): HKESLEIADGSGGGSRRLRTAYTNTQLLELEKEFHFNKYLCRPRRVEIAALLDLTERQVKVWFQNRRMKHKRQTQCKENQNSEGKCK

[8] = biological target: NKX2-5 (Homo sapiens, UniProt P52952 125-210)
Chain of NKX2-5 (P52952 125-210): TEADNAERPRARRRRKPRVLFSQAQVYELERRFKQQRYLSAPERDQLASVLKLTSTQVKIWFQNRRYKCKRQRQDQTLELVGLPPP

Chain of NKX3-2 (Homo sapiens, UniProt P78367 192-278, P234S) (P78367 192-278 P234S): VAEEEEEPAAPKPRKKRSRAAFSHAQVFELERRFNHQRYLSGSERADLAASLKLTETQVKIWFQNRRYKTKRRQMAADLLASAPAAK
Chain of NKX3-2 (Homo sapiens, UniProt P78367 192-278) (P78367 192-278): as the sequence (P78367 192-278 P234S) above, with S43P counted along it
Chain of CRX (O43186 26-111 R41L): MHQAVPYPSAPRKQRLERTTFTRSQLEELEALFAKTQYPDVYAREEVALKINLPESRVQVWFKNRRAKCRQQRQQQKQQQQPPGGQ
Chain of HOXA4 (Q00056 201-287 W262F): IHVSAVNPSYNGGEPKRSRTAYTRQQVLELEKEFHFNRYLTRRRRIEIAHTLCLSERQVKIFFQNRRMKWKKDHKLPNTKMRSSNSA
Chain of ALX1 (Q15699 118-204): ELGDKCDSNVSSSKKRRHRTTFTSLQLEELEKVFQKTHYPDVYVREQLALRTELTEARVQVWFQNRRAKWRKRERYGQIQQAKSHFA

## CAGGGAAG
[1]
  binding signal: 10.5 upbm affinity estimate (log intensity, higher = more binding, comparable within an allelic series)
[2]
  binding signal: 10.5 upbm affinity estimate (log intensity, higher = more binding, comparable within an allelic series)

## AGTGCACT
[1]
  binding signal: 12.3 upbm affinity estimate (log intensity, higher = more binding, comparable within an allelic series)
[2]
  binding signal: 12.6 upbm affinity estimate (log intensity, higher = more binding, comparable within an allelic series)

## CCCCGCAA
[1]
  binding signal: 10.7 upbm affinity estimate (log intensity, higher = more binding, comparable within an allelic series)
[2]
  binding signal: 10.7 upbm affinity estimate (log intensity, higher = more binding, comparable within an allelic series)

## CCTATGGC
[1]
  binding signal: 10.6 upbm affinity estimate (log intensity, higher = more binding, comparable within an allelic series)
[2]
  binding signal: 10.6 upbm affinity estimate (log intensity, higher = more binding, comparable within an allelic series)

## GGGCGGAA
[1]
  binding signal: 10.7 upbm affinity estimate (log intensity, higher = more binding, comparable within an allelic series)
[2]
  binding signal: 10.7 upbm affinity estimate (log intensity, higher = more binding, comparable within an allelic series)

## AAGTATAC
[1]
  binding signal: 11.6 upbm affinity estimate (log intensity, higher = more binding, comparable within an allelic series)
[2]
  binding signal: 11.7 upbm affinity estimate (log intensity, higher = more binding, comparable within an allelic series)

## CATCACTA
[1]
  binding signal: 11.5 upbm affinity estimate (log intensity, higher = more binding, comparable within an allelic series)
[2]
  binding signal: 11.5 upbm affinity estimate (log intensity, higher = more binding, comparable within an allelic series)

## GAGAGTAC
[1]
  binding signal: 12 upbm affinity estimate (log intensity, higher = more binding, comparable within an allelic series)
[2]
  binding signal: 12.1 upbm affinity estimate (log intensity, higher = more binding, comparable within an allelic series)

## CTTAATAC
[3]
  binding signal: 11.3 upbm affinity estimate (log intensity, higher = more binding, comparable within an allelic series)

## GTCTTAAC
[3]
  binding signal: 10.3 upbm affinity estimate (log intensity, higher = more binding, comparable within an allelic series)

## GCATTAGC
[3]
  binding signal: 10.5 upbm affinity estimate (log intensity, higher = more binding, comparable within an allelic series)

## CTTAATGC
[3]
  binding signal: 11 upbm affinity estimate (log intensity, higher = more binding, comparable within an allelic series)

## ACTAAGAC
[3]
  binding signal: 10.1 upbm affinity estimate (log intensity, higher = more binding, comparable within an allelic series)

## ACTAAGCT
[3]
  binding signal: 11.4 upbm affinity estimate (log intensity, higher = more binding, comparable within an allelic series)

## GGCACTCA
[1]
  binding signal: 12.5 upbm affinity estimate (log intensity, higher = more binding, comparable within an allelic series)
[2]
  binding signal: 12.6 upbm affinity estimate (log intensity, higher = more binding, comparable within an allelic series)

## ATAAGCCG
[3]
  binding signal: 12.3 upbm affinity estimate (log intensity, higher = more binding, comparable within an allelic series)

## ACGCTTAA
[3]
  binding signal: 10.3 upbm affinity estimate (log intensity, higher = more binding, comparable within an allelic series)

## CTAATACC
[3]
  binding signal: 11.2 upbm affinity estimate (log intensity, higher = more binding, comparable within an allelic series)

## ATTAAGCG
[3]
  binding signal: 10.8 upbm affinity estimate (log intensity, higher = more binding, comparable within an allelic series)

## AGCATTAA
[3]
  binding signal: 10.9 upbm affinity estimate (log intensity, higher = more binding, comparable within an allelic series)

## CGGCTTAG
[3]
  binding signal: 11.9 upbm affinity estimate (log intensity, higher = more binding, comparable within an allelic series)

## GTATTAGA
[3]
  binding signal: 10.7 upbm affinity estimate (log intensity, higher = more binding, comparable within an allelic series)

## CCGCTTAA
[3]
  binding signal: 10.9 upbm affinity estimate (log intensity, higher = more binding, comparable within an allelic series)

## AAAGTGGC
[1]
  binding signal: 12.6 upbm affinity estimate (log intensity, higher = more binding, comparable within an allelic series)
[2]
  binding signal: 12.6 upbm affinity estimate (log intensity, higher = more binding, comparable within an allelic series)

## ATTAAGAC
[3]
  binding signal: 11 upbm affinity estimate (log intensity, higher = more binding, comparable within an allelic series)

## CTAATGCC
[3]
  binding signal: 10.1 upbm affinity estimate (log intensity, higher = more binding, comparable within an allelic series)

## CTAAGCTC
[3]
  binding signal: 11.1 upbm affinity estimate (log intensity, higher = more binding, comparable within an allelic series)

## CGCATTAG
[3]
  binding signal: 10.4 upbm affinity estimate (log intensity, higher = more binding, comparable within an allelic series)

## GAGATTAC
[3]
  binding signal: 12.3 upbm affinity estimate (log intensity, higher = more binding, comparable within an allelic series)

## ATAATCTA
[3]
  binding signal: 12.4 upbm affinity estimate (log intensity, higher = more binding, comparable within an allelic series)

## AGCTTAAG
[3]
  binding signal: 11.6 upbm affinity estimate (log intensity, higher = more binding, comparable within an allelic series)

## CTAAGCCA
[3]
  binding signal: 10.7 upbm affinity estimate (log intensity, higher = more binding, comparable within an allelic series)

## CTTAAGAC
[3]
  binding signal: 10.7 upbm affinity estimate (log intensity, higher = more binding, comparable within an allelic series)

## AGGCTTAG
[3]
  binding signal: 11.6 upbm affinity estimate (log intensity, higher = more binding, comparable within an allelic series)

## GGTGTTAA
[3]
  binding signal: 10.2 upbm affinity estimate (log intensity, higher = more binding, comparable within an allelic series)

## ATCTTAAG
[3]
  binding signal: 10.8 upbm affinity estimate (log intensity, higher = more binding, comparable within an allelic series)

## CTTTATCC
[3]
  binding signal: 10.7 upbm affinity estimate (log intensity, higher = more binding, comparable within an allelic series)

## AGTATTAG
[3]
  binding signal: 10.8 upbm affinity estimate (log intensity, higher = more binding, comparable within an allelic series)

## AGTATTAA
[3]
  binding signal: 11 upbm affinity estimate (log intensity, higher = more binding, comparable within an allelic series)

## CCTAAGCC
[3]
  binding signal: 11.2 upbm affinity estimate (log intensity, higher = more binding, comparable within an allelic series)

## CAGATTAC
[3]
  binding signal: 12.3 upbm affinity estimate (log intensity, higher = more binding, comparable within an allelic series)

## ACTAATAC
[3]
  binding signal: 10.7 upbm affinity estimate (log intensity, higher = more binding, comparable within an allelic series)

## CCTAATAC
[3]
  binding signal: 10.6 upbm affinity estimate (log intensity, higher = more binding, comparable within an allelic series)

## CTGGCAAG
[1]
  binding signal: 10.5 upbm affinity estimate (log intensity, higher = more binding, comparable within an allelic series)
[2]
  binding signal: 10.5 upbm affinity estimate (log intensity, higher = more binding, comparable within an allelic series)

## GCTAAGAC
[3]
  binding signal: 10.2 upbm affinity estimate (log intensity, higher = more binding, comparable within an allelic series)

## TAAGACGA
[3]
  binding signal: 10.2 upbm affinity estimate (log intensity, higher = more binding, comparable within an allelic series)

## AGTGGTCC
[1]
  binding signal: 11.9 upbm affinity estimate (log intensity, higher = more binding, comparable within an allelic series)
[2]
  binding signal: 11.9 upbm affinity estimate (log intensity, higher = more binding, comparable within an allelic series)

## GCTTAAGA
[3]
  binding signal: 11.1 upbm affinity estimate (log intensity, higher = more binding, comparable within an allelic series)

## CGTCTTAA
[3]
  binding signal: 10.7 upbm affinity estimate (log intensity, higher = more binding, comparable within an allelic series)

## GTCAACAA
[4]
  binding signal: 7.43 upbm affinity estimate (log intensity, higher = more binding, comparable within an allelic series)

## CCATTAGA
[5]
  binding signal: 10.6 upbm affinity estimate (log intensity, higher = more binding, comparable within an allelic series)

## CTATATTA
[6]
  binding signal: 8.73 upbm affinity estimate (log intensity, higher = more binding, comparable within an allelic series)

## AAATACCA
[7]
  binding signal: 9.01 upbm affinity estimate (log intensity, higher = more binding, comparable within an allelic series)

## GACACTAA
[7]
  binding signal: 9.38 upbm affinity estimate (log intensity, higher = more binding, comparable within an allelic series)

## AATTGACC
[8]
  binding signal: 10.6 upbm affinity estimate (log intensity, higher = more binding, comparable within an allelic series)

## CCCTCAAA
[2]
  binding signal: 11.6 upbm affinity estimate (log intensity, higher = more binding, comparable within an allelic series)

## GGAGAGTA
[2]
  binding signal: 11.6 upbm affinity estimate (log intensity, higher = more binding, comparable within an allelic series)
